TDP43 rescue: inhibitors of TDP-43 toxicity in yeast | TDP-43 expressing yeast growth rescue, BacTiter-Glo, 24 h | Potency, µM (titrated, usually from 46.1 µM), without a hit: top-dose growth rescue (activation), hits mostly activators | 410,000 compounds, 1.8% hits | AID 652104; also: potency is read from the fitted curve at half-maximal effect; % of control where 0% means no effect; nearly all actives have a fitted effect of over 50% in size
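Luminescence from BacTiter-Glo reports growth of TDP-43-expressing yeast after 24 hr at 30 deg C with compound. Cells were raffinose-pregrown to mid-log, then seeded in galactose medium at OD600=0.02.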
PTHR1 agonist: agonists of human PTHR1 parathyroid hormone receptor; Q03431; HEK293 GP2 PTHR1 cells, GloSensor cAMP luminescence, 1 h; Potency, µM (top dose mostly 115 µM), for the others: at the top dose activation, most hits filed as activators; 410,000 compounds, 0.075% hits; also: potency is read from the fitted curve at half-maximal effect; nearly all actives have a fitted effect of over 55% in size
Target sequence (Q03431 whole entry, looked up): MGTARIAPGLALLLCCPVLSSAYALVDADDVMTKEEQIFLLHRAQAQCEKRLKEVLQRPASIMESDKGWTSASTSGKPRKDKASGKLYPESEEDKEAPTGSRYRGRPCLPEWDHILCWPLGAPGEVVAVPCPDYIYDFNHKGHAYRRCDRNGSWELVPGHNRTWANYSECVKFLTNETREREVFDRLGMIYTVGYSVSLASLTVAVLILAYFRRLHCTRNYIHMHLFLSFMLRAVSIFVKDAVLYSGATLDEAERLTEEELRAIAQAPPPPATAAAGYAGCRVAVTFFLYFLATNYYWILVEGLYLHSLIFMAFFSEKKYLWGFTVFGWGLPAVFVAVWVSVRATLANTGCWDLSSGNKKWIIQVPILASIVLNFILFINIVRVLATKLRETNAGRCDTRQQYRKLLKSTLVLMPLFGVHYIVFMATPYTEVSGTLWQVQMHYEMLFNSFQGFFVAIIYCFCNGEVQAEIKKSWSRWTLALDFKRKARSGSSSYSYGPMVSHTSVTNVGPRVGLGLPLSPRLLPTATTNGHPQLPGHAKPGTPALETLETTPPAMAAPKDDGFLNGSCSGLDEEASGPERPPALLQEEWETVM
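HEK-293-derived GP2 cells expressing PTHR1 and a GloSensor cAMP reporter, 3,000/well, plated overnight, given luciferin plus IBMX (each 0.5 mM as added) for 1 h at 37 °C, then compound for 1 h at 37 °C. Luminescence was read after 15 min at room temperature.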
FUS suppressor: suppressors of FUS proteinopathy in yeast; 390,000 compounds, 0.24% hits; Potency, µM (titrated, usually from 76.6 µM), most hits filed as activators; S. cerevisiae FUS-expressing, growth rescue, OD600, 24 h;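 also: potency is read from the fitted curve at half-maximal effect; plate controls were DMSO vehicle for no effect and reference control for full effect; nearly all actives have a fitted effect of over 55% in size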
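Steps: raffinose overnight preculture; dilution to OD 0.005 in 2% galactose minimal medium; compound addition (concentration series); 24hr at 30C, 99% humidity; absorbance read at 600 nm.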
LDHA block: blocks human lactate dehydrogenase A; P00338; purified LDHA, NADH/diaphorase-resazurin fluorescence; hits give low values; activity change, % (values are at about 110 or 230 µM); 480,000 compounds, 0.15% hits; AID 1347041; in the data active = activity change below about -30%; inconclusive = mostly about -25% to -30%;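 also: plate controls were DMSO wells for no effect and wells without enzyme for full effect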
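Human LDH5 (2 nM) was incubated with 0.06 mM NADH and 0.2 mM pyruvate for 5 min at room temperature in Tris pH 7.4. Remaining NADH was coupled through diaphorase/resazurin, and resorufin fluorescence was read at 0 and 20 min.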
Abeta rescue: compounds reversing amyloid beta toxicity in yeast. yeast expressing A-beta42, growth rescue, OD600, 48 h; response scale: 0% DMSO, 100% iron-clioquinol control. Potency, µM (doses to about 46.1 µM), usual class: activators. 410,000 compounds, 0.063% hits; also: potency is read from the fitted curve at half-maximal effect; nearly all actives have a fitted effect of over 55% in size
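Yeast A-beta toxicity model in growth medium with pinned compounds, 48 h at 30 C; growth read as absorbance at 600 nm. Normalized to FeCl3/clioquinol equimolar mix (positive) and DMSO (negative).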
aSyn yeast inh: alpha-synuclein toxicity inhibition in yeast; 370,000 compounds, 0.14% hits; Yeast expressing alpha-synuclein, growth rescue, BacTiter-Glo, 24 h; Potency, µM (doses to about 46.1 µM), without a hit: top-dose growth rescue (activation), hits mostly activators; also: potency is read from the fitted curve at half-maximal effect; % of control where 0% means no effect; nearly all actives have a fitted effect of over 65% in size
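Readout is rescue of growth in alpha-synuclein-expressing yeast, so inhibitors of toxicity appear as activators. Growth after 24 hr at 30 deg C in galactose medium is quantified by luminescence.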
* hit, by the source's call; i = inactive; ? = inconclusive; . = no result shown; [ ] = dose if it differs, or a comment. Hits are enriched below; roughly 1.9% of the tested compounds scored in any of these assays. Unless noted, calls follow the shape of the dose curve; as a rule, active = well fitted curve in the direction sought with a large enough effect; inconclusive = small, poorly fitted or top-dose-only effect, or another doubt; inactive = no such curve, though single readings can be large; an effect the other way counts as inactive or inconclusive.

SMILES	TDP43 rescue	PTHR1 agonist	FUS suppressor	LDHA block	Abeta rescue	aSyn yeast inh
O=S(=O)(/C=C/c1ccccc1)NCc1nc2ccccc2s1	.	.	.	11.2	.	.
CC1CC1c1ccc(/C=C(\C#N)C(=O)Nc2ccccc2Cl)o1 (stereo not given)	11.2µM*	i	.	5.9	i	17.1%
CSC1=N/C(=C\c2ccco2)C(=O)S1	.	.	.	10.4	.	.
CCc1ccc(Nc2ncnc3c2cnn3-c2cc(Cl)ccc2C)cc1	16.3%	-28.4%	i	-0.1	i	.
O=[N+]([O-])c1cccnc1N1CCC(c2cc(-c3ccc(Cl)cc3Cl)n[nH]2)CC1	?	i	25.1µM*	2.2	?	?
CCN(CC)C(=O)C1CCN(S(=O)(=O)c2c(C)noc2/C=C/c2cccc(C)c2)CC1	0.0%	i	20µM*	-2.2	i	0.9%
CCOC(=O)c1nc(N(C)c2cc(C)ccc2C)c2ccccc2n1	.	.	.	-3.1	.	.
COc1ccc(-n2ncc3c(NCC(C)C)ncnc32)cc1	11.2µM*	-97.5%	i	0.6	i	1.1%
Cc1cccc(C)c1OCC(=O)Nc1ccc(NC(=O)c2ccco2)cc1	.	-9.3%	i	-11.0	i	-3.0%
Fc1ccccc1Cn1cc(C(=S)N2CCOCC2)c2ccccc21	?	-26.0%	i	-7.1	?	20µM*
COCCCNC(=O)c1cccc2c(-c3ccc(OC)cc3C)coc12	?	-59.0%	i	1.3	i	-17.1%
CCc1ccc(NC(=O)c2nc(S(C)(=O)=O)ncc2N(Cc2ccccc2)Cc2ccco2)cc1	.	.	.	0.6	.	.
CCCCC1CCC(C(=O)Nc2ccc(OC)c3ncccc23)CC1 (stereo not given)	.	.	.	-30.1*	.	.
COc1cc(-c2cc(OC)c3c(C)oc(C)c3c(=O)c2)ccc1OC(=O)c1ccccc1C	20µM*	-8.6%	?	6.4	i	.
CC(C)(C)C(=O)Nc1nnc(SCc2cccc(F)c2)s1	?	-13.6%	i	-1.3	?	-0.8%
Cc1cc(C(=O)C(=O)O)c(C)n1-c1ccc(Cl)cc1	-21.9%	i	i	-18.8	i	-0.2%
Cc1[nH]c2ccccc2c1/C=C/C(=O)c1ccc(Br)cc1	.	.	.	-6.9	.	.
CS(=O)(=O)Oc1ccc2c(=O)c(Oc3ccccc3Br)coc2c1	.	.	.	3.9	.	.
CCOC(=O)c1[nH]c2ccc(C)cc2c1NC(=O)c1ccccc1F	.	.	.	-12.9	.	.
COc1ccc(C(=O)NCc2cccc(C)c2)cc1	.	.	.	2.6	.	.
O=C(NCC1CCCOC1)c1cc(-c2ccncc2)nc2ccccc12 (stereo not given)	.	.	.	-5.2	.	.
Clc1ccc2[nH]c(-c3ccccc3)cc2c1	11.2µM*	-12.2%	i	-5.2	?	-16.4%
O=C(O)c1ccc(N/N=C/c2ccnc3ccccc23)cc1	-38.6%	i	i	-36.6*	i	-2.5%
Cc1ccc(CN2CCN(/N=C\C(Br)=C\c3ccccc3)CC2)cc1	12.6µM*	-32.5%	i	-1.5	i	2.2%
N#C/C(=C\c1ccc[nH]1)Sc1nc2ccccc2s1	22.4µM*	-72.0%	i	-5.4	i	3.0%
SMILES	TDP43 rescue	PTHR1 agonist	FUS suppressor	LDHA block	Abeta rescue	aSyn yeast inh
Cc1ccccc1COC(=O)c1cc([N+](=O)[O-])ccc1N1CCOCC1	25.7%	i	i	1.5	i	17.3%
O=C1CSC(=S)N1c1ccc(F)c(Cl)c1	25.1µM*	-17.2%	i	-6.4	?	15.7%
COc1ccccc1N1CCN(C(=O)c2sc3nc(-c4ccc(F)cc4)cn3c2C)CC1	11.2µM*	-14.4%	?	1.9	i	17.3%
COc1ccc(C(=O)NC(NC(=S)Nc2ccc(S(N)(=O)=O)cc2)C(Cl)(Cl)Cl)cc1 (stereo not given)	8.1%	i	?	-33.6*	i	0.5%
COc1cccc(C(=O)NCCSc2c(C)[nH]c3ccccc23)c1OC	?	-49.7%	i	-9.5	i	?
O/N=C1\CCCc2ccc3ccccc3c21	11.2µM*	i	i	13.8	i	11.6%
OC(c1ccccc1)c1nc(-c2cc3ccccc3o2)cs1 (stereo not given)	14.1µM*	i	i	-5.1	i	11.2%
O=C(Nc1cccc2ccccc12)c1ccco1	15.8µM*	-22.5%	i	2.1	i	-2.5%
CC(NC1CCCc2c1[nH]c1ccc(-c3ccccc3)cc21)c1ccccc1 (stereo not given)	.	.	.	18.9	.	.
CCC(C(=O)Nc1ccc2c(c1)OCCO2)n1nnc2ccccc2c1=O (stereo not given)	?	i	i	-4.8	i	2.1%
O=C(N/N=C/c1ccc(Cl)cc1)Nc1ccccc1	2.82µM*	?	i	-1.8	i	11.7%
C=CCNc1nc(-c2ccc(Cl)cc2)cs1	11.2µM*	i	i	-2.9	i	-13.0%
COc1ccc2[nH]c3c(=O)n(CCCCC(=O)N4CCCC4)c(=S)[nH]c3c2c1	-13.5%	i	39.8µM*	-8.9	i	0.4%
Fc1cccc(Cc2c(-c3ccco3)nc3c(Cl)cc(C(F)(F)F)cn23)c1	12.6µM*	-15.3%	i	-8.5	i	12.0%
COc1ccc([C@H]2CC(=O)C=C(c3cccc(Cl)c3)C2)cc1	17.8µM*	i	i	-12.7	i	0.2%
O=C(CCl)N(Cc1ccccc1)c1ccccc1	20µM*	-17.9%	i	1.5	i	-13.3%
CCCCCCn1nc(C(=O)Nc2ccc(NC(C)=O)cc2)c2ccccc2c1=O	.	.	.	15.9	.	.
COc1ccccc1CNc1ncnc2c1cnn2-c1ccccc1	15.8µM*	-40.2%	i	-1.8	i	-0.4%
O=C(/C=C/c1cn(-c2ccccc2)nc1-c1cccc(Cl)c1)N1CCN(c2ccccn2)CC1	14.1µM*	-32.6%	?	-6.6	i	-9.8%
CCNc1nnc(SCc2nc(-c3ccccc3)no2)s1	.	.	.	3.9	.	.
Cn1c(=O)c2nc(-c3ccccc3)c(-c3ccccc3)nc2n(C)c1=O	31.6µM*	i	i	-4.7	i	-30.6%
COc1ccc(N=Nc2ccc(O)c3ncccc23)cc1	?	-40.3%	i	4.1	i	?
CCCCCNC(=O)c1ccc(Nc2ccc(-c3cccc(C)c3)nn2)cc1	.	.	.	-4.0	.	.
Cc1ccc(C2c3[nH]c4ccccc4c3CCN2C(=O)c2ccccc2Br)cc1 (stereo not given)	-13.1%	i	i	-5.4	i	.
c1ccc2c(NC34CC5CC(CC(C5)C3)C4)nc(N3CCCCC3)nc2c1	.	.	.	-2.4	.	.
Cc1ccc(NS(=O)(=O)c2c(C)ccc3nsnc23)c([N+](=O)[O-])c1	22.4µM*	-53.1%	i	-9.7	i	0.3%

Assay outcomes deposited in PubChem BioAssay by National Center for Advancing Translational Sciences (NCATS).
